In PubChem BioAssay AID504909 (Southern Research Specialized Biocontainment Screening …, 2011) one finds outcome data, which are given here for 27 compounds.

The structures appear in SMILES notation. Potency and affinity values are given separately. Activity calls are given as the source filed them. Entries that show only a call come without a potency. The rule behind the calls is not given here.

This test in a line: Vero cell cytotoxicity, dose response, cytotoxicity control for M. tuberculosis growth inhibitor project, Vero cells, purified and synthesized compounds, set 5 (AID 504909). To be noted: series mostly up to 100 µM.
Regarding `CCOC1OC(=O)C(Cl)=C1Nc1ccccc1C` (configuration not stated), the outcome was inactive.
The entry for `COc1c(N2CCNC(C)C2)c(F)cc2c(=O)c(C(=O)O)cn(C3CC3)c12` (configuration not stated) is “inactive”; for `NC(=O)c1cnccn1` it is “inactive”; for `COc1ccc(NC(=O)CSc2nc3ccccc3c(=O)[nH]2)cc1` it is “inactive”.
Turning to `Cc1[nH]c(=S)[nH]c(=O)c1C`, the compound was called inactive.
For the compound `CC(Sc1nc2ccccc2c(=O)[nH]1)C(=O)NC1CCCCC1` (configuration not stated), the result was inactive.
As for `CC(C)CCNC(=O)CSc1nc2ccccc2c(=O)[nH]1`, the result was inactive.
The entry for `CN[C@@H]1[C@H](O[C@H]2[C@H](O[C@H]3[C@H](O)[C@@H](O)[C@H](N=C(N)N)[C@@H](O)[C@@H]3N=C(N)N)O[C@@H](C)[C@]2(O)C=O)O[C@@H](CO)[C@H](O)[C@H]1O` is “inactive”; for `CCSc1nc(C)c(C)c(=O)[nH]1` it is “inactive”.
With `CC[N+](C)(CC)CCCCOc1ccc2c(c1)C(=O)c1cc(OCCCC[N+](C)(CC)CC)ccc1-2` the entry was “inactive”; with `CCC(Sc1nc2ccccc2c(=O)[nH]1)C(=O)Nc1cccc(OC)c1` (configuration not stated), “inactive”.
For `CCC(Sc1nc2c(c(=O)[nH]1)CCC2)C(=O)Nc1cccc(OC)c1` (configuration not stated), the compound was called inactive.
Regarding `O=C(CSc1nccc(=O)[nH]1)NC1CCCCC1`, the compound was called inactive.
Turning to `CC1CCN(C(=O)CSc2nc3ccccc3c(=O)[nH]2)CC1`, the compound was classed as inactive.
The entry for `Cc1ccc(NC(=O)COC(=O)CCc2c[nH]c3ccccc23)cc1[N+](=O)[O-]` is “inactive”; for `CC[C@@H](CO)NCCN[C@@H](CC)CO` it is “inactive”.
In the case of `Cc1c[nH]c(=S)[nH]c1=O`, the call was inactive.
On to `O=C(CSc1ccccn1)NC1CCCCC1`, for which the compound was called inactive.
Turning to `O=C(CSc1nc2ccccc2c(=O)[nH]1)NCc1ccc(Cl)cc1`, the compound was called inactive.
The entry for `Cc1nc(SCC(=O)NCCC(C)C)[nH]c(=O)c1C` is “inactive”; for `Cc1cccc(/C=C/C(=O)c2ccc([N+](=O)[O-])o2)c1` it is “inactive”.
The entry for `Nc1c(C(=O)NC2CCCCC2)nsc1C(=O)OCC(=O)NC1CCCCC1` is “inactive”; for `Nc1cc(=O)[nH]c(SCC(=O)NC2CCCCC2)n1` it is “inactive”.
The entry for `NC(=O)CSc1nc2ccccc2c(=O)[nH]1` is “inactive”.
`Cc1nc(SCC(=O)NC2CCCCC2)[nH]c(=O)c1C`: the outcome was inactive.
The entry for `CCC(Sc1nc2ccccc2c(=O)[nH]1)C(=O)NC1CCCCC1` (configuration not stated) is “inactive”.
Regarding `CC(C)NC(=O)CSc1nc2ccccc2c(=O)[nH]1`, the call was inactive.
